From ChEMBL document CHEMBL3988442, “University of Dundee, Small-Polar-MMV Screening Library” (2021) come the findings set out here.

The campaign covered roughly 69,000 compounds. About 1,000 (1.4%) showed an effect of 50% or more. The sample as a whole holds a higher share of strong results than the screen did.

The subject of the assay is Leishmania donovani. Briefly: Leishmania intramacrophage assay. It counts as functional, organism-based. Also noted: scale not given: in the data most compounds retested in dose-response had high values.

Regarding `C[C@@H]1CN(C(=O)C2CCS(=O)(=O)CC2)C[C@@]1(O)C1CC1`, the “Percent Effect” value (30.3 µM, […]) was -11.49%.
On to `Cc1nc(C)n(CC2CCCCN2CCCO)n1` (stereo not given), for which the “Percent Effect” value (30.3 µM, […]) is -18.17%.
On the same count and under the same terms, with `CC(=O)Nc1cc2c(cc1C)OCO2` the figure was 3.338%.
For `Cc1ccc(F)cc1NS(=O)(=O)c1cc2c(c(C(=O)O)c1)OCCO2`, the “Percent Effect” value (30 µM) is reported as 10.19%.
As to `CN1CCO[C@@H]2CN(C(=O)NCc3ccccc3)CC[C@@H]2C1.O=C(O)C(F)(F)F`, the “Percent Effect” value (30.3 µM, […]) came to 14.01%.
For the molecule `O=C(N1CCCC1)N1C[C@H]2CCC[C@@]2(COCc2ccccn2)C1.O=C(O)C(F)(F)F`, where the note is “30.3 µM, […]”, the “Percent Effect” value stood at 12.71%.
On the same count and under the same terms, to `Cc1ccc(CN2CC[C@@H]3OCCN(Cc4ccncc4)[C@H]3CC2)s1.O=C(O)C(F)(F)F.O=C(O)C(F)(F)F.O=C(O)C(F)(F)F` belongs -14.43%.
Turning to `CS(=O)(=O)NCCCNC(=O)NCc1ccccc1`, the “Percent Effect” value (30 µM) was found to be 13.69%.
In the case of `CN(C)CC(=O)N1CC2(CCN(C(=O)Nc3ccccc3)C2)C1.O=C(O)C(F)(F)F`, the “Percent Effect” value (30.3 µM, […]) came to 27.48%.
With `Cc1nnc([C@]23COC[C@H]2CN(Cc2cnn(C)c2)C3)o1.O=C(O)C(F)(F)F`, under “30.3 µM, […]”, the “Percent Effect” value is 10.4%.
As for `COc1cccc(CNCC2CCN(CC(C)O)CC2)c1OC` (stereo not given), the “Percent Effect” value (30 µM) is on record as -4.893%.
On to `Cc1noc(C)c1CNCC1CCN(CC(O)c2ccccc2)CC1` (stereo not given), for which, for the setting “30 µM, 30.03 µM”, the “Percent Effect” value stood at 48.93%.
Still for that read-out and setting: to `CC(O)CN1CCC(CNCc2ccccc2Br)CC1` (stereo not given) belongs 58.06%.
On to `CCOc1ccccc1CNCC1CCN(CC(C)O)CC1` (stereo not given), for which the “Percent Effect” value (30 µM) came out at 14.79%.
Same read-out and setting: to `CC(O)CN1CCC(CNCc2ccccc2Cl)CC1` (stereo not given) belongs 7.148%; to `Cc1ccc(CNCC2CCN(CC(O)c3ccccc3)CC2)o1` (stereo not given), 53.67%.
As for `COc1ccc(CNCC2CCN(CC(C)O)CC2)c2ccccc12` (stereo not given), the “Percent Effect” value (30 µM, 30.03 µM) came out at 95.94%.
Same read-out and setting: to `Cc1ncccc1CNCC1CCN(CC(O)c2ccccc2)CC1` (stereo not given) belongs 43.15%.
With `CC(O)CN1CCC(CNCc2ccccc2F)CC1` (stereo not given), the “Percent Effect” value (30 µM) was 14.91%.
Consider `CCOc1ccc(NC(=O)N2CCNC(=O)C2)c(C(F)(F)F)c1`, for which, where the note is “30.3 µM, […]”, the “Percent Effect” value is -5.154%.
On to `c1ccc(OCCCN2CCOC(CNc3cccnn3)C2)cc1` (stereo not given), for which the “Percent Effect” value (30 µM) was found to be 30.1%.
For the molecule `CCc1nnc(CN(C)C(=O)C(CC)n2c(CC)nc3ccccc32)o1` (stereo not given), the “Percent Effect” value (30.3 µM, […]) was found to be 37.19%.
Same read-out and setting: to `CC(=O)N1CC(=O)N(c2cnn(C)c2)CC12CCN(Cc1ccco1)C2` (stereo not given) belongs 8.312%.
As to `CC(c1nc(C(C)(C)C)no1)N1CCN(C(=O)CN2CCOCC2)CC1` (stereo not given), the “Percent Effect” value (30.3 µM, […]) is recorded as 24.72%.
On the same count and under the same terms, to `CSC(C)(C)CNC(=O)NC1CCC1` belongs -4.731%.
Still for that read-out and setting: to `CSc1nnc(CNC(=O)Nc2ccccc2F)n1C` belongs 17.43%; to `COc1ccccc1NC(=O)NCc1nnc(SC)n1C`, 56.86%.
Take `CCc1ccccc1NC(=O)NCc1nnc(SC)n1C`: the “Percent Effect” value (30.3 µM, […]) worked out at 23.33%.
Still for that read-out and setting: with `O=C(c1cnc2ccc(Cl)cc2c1NCc1ccco1)N1CCCCC1` the figure was -0.01015%.
As to `Cc1nc(C)n(CC2CCCCN2CCOc2ccc(C#N)cc2)n1` (stereo not given), the “Percent Effect” value (30 µM) was 19.26%.
For `COC(=O)NC1(C(=O)Nc2ccc(-c3ncc[nH]3)cc2)CCCC1`, for the setting “30.3 µM, […]”, the “Percent Effect” value stood at 26.54%.
Same read-out and setting: with `CCc1noc(C2CCCCN2C(=O)c2cc(C)oc2C)n1` (stereo not given) the figure was -92.24%.
Same read-out and setting: to `Cc1ccc(C(=O)N2CCC3(CC2)COC(COc2cccnc2)C3)o1.O=C(O)C(F)(F)F` (stereo not given) belongs 59.81%.
On to `Cc1ccc(C(=O)N2CCC3(CC2)COC(COc2ccccn2)C3)o1.O=C(O)C(F)(F)F` (stereo not given), for which, for the setting “30 µM, 30.03 µM”, the “Percent Effect” value is -68.01%.
For the molecule `CCS(=O)(=O)N1CCC2(CC1)COC(COc1cccnc1)C2.O=C(O)C(F)(F)F` (stereo not given), the “Percent Effect” value (30.3 µM, […]) stood at 15.1%.
Turning to `Cc1ccc(N2CCCC(NCC(=O)NC3CCOCC3)C2)nn1` (stereo not given), the “Percent Effect” value (30 µM, 30.03 µM) amounted to 24.15%.
Regarding `CCc1nc(C2CCCN(c3nccc(N4CCCC4)n3)C2)no1` (stereo not given), where the note is “30.3 µM, […]”, the “Percent Effect” value is 4.333%.
The same measure, in the same setting: with `CC(C)CCN1CC[C@H](c2nnc(Cc3c[nH]c4ccccc34)o2)C1` the figure was 31.19%; with `CCOc1ccc(CN2CCC(c3nc(C)cc(C)n3)C2)cc1CO` (stereo not given), 20.63%.
Still for that read-out and setting: with `NCC1Cc2cccc(-c3ccc(O)c(F)c3)c2O1` (stereo not given) the figure was 31.37%; with `COc1cc(C)c(-c2ccc(F)c3c2OC(CN)C3)cc1C` (stereo not given), 82.34%.
For the molecule `COc1cccnc1-c1ccc(F)c2c1OC(CN)C2` (stereo not given), the “Percent Effect” value (30.3 µM, […]) was -22.62%.
Consider `COc1cc(-c2cccc3c2OC(CN)C3)ccc1O` (stereo not given), for which the “Percent Effect” value (30.3 µM, […]) worked out at 33.17%.
Regarding `COc1cc(-c2cccc3c2OC(CN)C3)cc(OC)c1OC` (stereo not given), the “Percent Effect” value (30.3 µM, […]) is reported as 39.45%.
Same read-out and setting: to `NCC1Cc2cccc(-c3nccc(N4CCC(O)CC4)n3)c2O1` (stereo not given) belongs 19.12%; to `COc1ccc(-c2cccc3c2OC(CN)C3)cc1F` (stereo not given), 82.3%; to `COc1c(F)cc(-c2cccc3c2OC(CN)C3)cc1F` (stereo not given), 78.5%.
As for `COc1cc(OC)cc(-c2cccc3c2OC(CN)C3)c1` (stereo not given), the “Percent Effect” value (30.3 µM, […]) turned out to be 81.48%.
The same measure, in the same setting: to `COc1cc(-c2ccc(F)c3c2OC(CN)C3)cc(OC)c1OC` (stereo not given) belongs 19.84%.
Take `Cc1nc(-c2cc(F)c3c(c2)CC(CN)O3)c[nH]1` (stereo not given): under “30.3 µM, […]”, the “Percent Effect” value is given as 25.07%.
